Measurements: PubChem BioAssay (NCATS)
Inconclusive results are not listed. Calls of active or inactive are those of the source. Unless noted, calls come from the whole dose curve; as a rule, active = well fitted curve in either direction with a large enough effect (not every such curve was filed as active); inconclusive = small, poorly fitted or top-dose-only effect, or another doubt; inactive = flat fitted curve, though single readings scatter.

Assays:
[1] = target: Lysosomal acid glucosylceramidase (Homo sapiens) (UniProt P04062); assay: Glucocerebrosidase-p2 (AID 348; in the data active = potency below about 10 µM; note: potency is the fitted concentration of half-maximal effect); details: purified GBA, blue fluorogenic substrate, 40 min
Method in brief: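 Normal human glucocerebrosidase (0.2 nM) with blue fluorogenic substrate (80 uM final) in citrate/phosphate pH 5.9 with 10mM sodium taurocholate, 0.01% tween-20; 40 min RT, NaOH/glycine stop; fluorescence Ex 365/Em 440; AC50 from a titration from 0.6 nM upwards.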

[2] = AP1 Signaling Pathway (AID 357); details: ME-180 AP-1-bla reporter, EGF-induced, beta-lactamase ratio, 5 h; at 7.69 µM (top of the series) unless noted;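 note: ME-180 reporter cells stimulated with EGF at its EC50 level; % is set by controls: 0 for no effect and ±100 for the full control effect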
Method in brief: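 Modulation of EGF-driven AP-1 transcription was assessed with a beta-lactamase reporter in ME-180 cells. Compound and EC50 EGF were co-incubated 5 hours at 37 °C before 2.5-hour CCF4 loading at room temperature and dual-emission reading.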

[3] = NFAT Signaling Pathway (AID 444); details: Jurkat NFAT-bla M1, carbachol, beta-lactamase ratio, 5 h; at 7.69 µM (top of the series) unless noted;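 note: carbachol stimulus at about its EC50 of 1 µM final; % is set by controls: 0 for no effect and ±100 for the full control effect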
Method in brief: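 Read-out: CCF4 FRET ratio (460 nm/530 nm) after 1 h RT dye loading, used for %activity and AC50 from titration series. Cells: Jurkat NFAT-β-lactamase/M1 line, treated with compound plus 1 uM carbachol for 5 h, 37 °C.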

[4] = Stat Signaling Pathway (AID 446); details: ME-180 SIE beta-lactamase reporter, IL-6 stimulated, 5 h; at 7.69 µM (top of the series) unless noted;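 note: ME-180 cervical cancer cells given 40 pM IL-6 alongside compound; SIE-controlled beta-lactamase reporter measured as 460/530 nm FRET emission ratio; % is set by controls: 0 for no effect and ±100 for the full control effect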
Method in brief: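 Emission at 460 and 530 nm (excitation 405 nm) reports SIE-controlled beta-lactamase in ME-180 cells. Cells received compound with 40 pM IL-6 for 5 hrs at 37 C; data scaled between 300 pM IL-6 and 125 nM JAK-inhibitor controls.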

[5] = target: Glucocorticoid receptor (Homo sapiens) (UniProt P04150); assay: GR-GFP Redistribution (AID 450;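 active = compounds whose dose series gives a full or clear partial fitted curve of increased nuclear translocation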; note: potency is the fitted concentration of half-maximal effect); details: U2OS GR-GFP nuclear translocation, laser cytometry, 2 h
[6] = target: Glucocorticoid receptor (Homo sapiens) (UniProt P04150); assay: GR-EFC Redistribution (AID 451; calls by dose curve; note: potency is the fitted concentration of half-maximal effect); details: CHO-K1 GR-EFC translocation, beta-gal luminescence, 2 h
Method in brief: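 Translocation of GR-ED fusion to nuclear EA restores b-gal, read by luminescence after 1 h room-temperature detection. Engineered CHO-K1 biosensor cells, 1,000/well, exposed 2 h at 37 C to titrations up to 46 uM final.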

[7] = target: Mitogen-activated protein kinase 10 (Mus musculus) (UniProt Q61831); assay: JNK3 AlphaScreen Assay (AID 530); details: JNK3 lysate, c-Jun phosphorylation; series mostly up to 57.1 µM;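 note: kinase came from lysate of stimulated human HepG2 cells; signal reports phosphorylation of biotinylated GST-cJun 1-79 at Ser73 with 10 µM ATP; % is set by controls: 0 for no effect and ±100 for the full control effect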
Method in brief: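 Kinase buffer: 20 mM Tris-HCl pH 7.6, 10 mM MgCl2, 1 mM DTT, 0.1 mM Na3VO4, 0.01% Tween-20; ATP 10 uM. Substrate biotin-GST-cJun(1-79), enzyme from activated HepG2 lysates. Detection by Ser73 phospho-antibody AlphaScreen.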

[8] = target: 3',5'-cyclic-AMP phosphodiesterase 4B (Homo sapiens) (UniProt Q07343); assay: qHTS Assay for Inhibitors of PDE-IV (AID 607; active = well fitted activation curve with a large enough effect in the main read-out, with a control signal flat, not every such curve was filed as active; note: % of control where 0% means no effect); details: HEK293 ACTOne CNG channel cells, membrane potential fluorescence; series mostly up to 22.9 µM
Method in brief: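 The readout is membrane depolarisation from a cAMP-sensing CNG channel, detected with a potential dye at ex 535/em 590. Cells were HEK293-derived (endogenous PDE-IV) at 1000 cells/well, titrated up to 22.9 uM final.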

[9] = target: Cytochrome P450 3A4 (Homo sapiens) (UniProt P08684); assay: qHTS Assay for Activators of Cytochrome P450 3A4 (AID 885; active = well fitted curve in the direction sought with a large enough effect; an effect the other way counts as inactive or inconclusive; note: nearly all actives have a fitted effect of over 65% in size); details: recombinant CYP3A4, Luciferin-PPXE luminescence, 60 min; series mostly up to 57.1 µM
Method in brief: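 Activators are scored by enhanced luminescence from CYP3A4 conversion of luciferin-PPXE (25uM, equal to KM) to luciferin, after 60 min at RT with an NADPH-regenerating system.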

[10] = Confirmation and Secondary Assay for Modulators of Hemoglobin Beta Chain Splicing at IVS2 654 locus (AID 910; active = well fitted curve in the direction sought with a large enough effect; an effect the other way counts as inactive or inconclusive;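 note: HeLa cells stably carrying EGFP split by mutant beta-globin IVS2-654 intron; per-well total GFP intensity by laser scanning cytometry after 2-day treatment; % of control where 0% means no effect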); details: HeLa EGFP-654 splicing reporter, GFP fluorescence, 48 h; series mostly up to 38.3 µM
Method in brief: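 Readout: per-well total peak green fluorescence (488 nm ex, 500–520 nm em) from objects 5–250 µm, reflecting correct splicing of an EGFP-654 reporter. Compounds were applied for 2 days at 37 °C to overnight-plated HeLa EGFP-654 cells; controls were DMSO and 500 nM IVS2-654 PNA.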

[11] = Confirmation and Secondary Assay for Modulators of Hemoglobin Beta Chain Splicing at IVS2 705 locus (AID 930; active = well fitted curve in the direction sought with a large enough effect; an effect the other way counts as inactive or inconclusive;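 note: HeLa cells stably expressing the EGFP-705 splicing reporter; GFP fluorescence per well restored by corrected splicing of the IVS2-705 intron in EGFP; % of control where 0% means no effect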); details: HeLa EGFP-705 splicing reporter, GFP fluorescence, 48 h; series mostly up to 38.3 µM
Method in brief: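 Splice-correction reporter: EGFP cDNA split by beta-globin intron 2 bearing the 705 mutation, stably in HeLa. Compound incubation 2 days, 37C; fluorescent objects 5-250 µm summed per well.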

[12] = qHTS Assay for Lipid Storage Modulators (AID 1519; calls by dose curve); details: Drosophila S3 cells, BODIPY lipid droplet/cell ratio, laser cytometry, cells loaded with oleic acid; for activity change, negative = inhibition: at 57.5 µM (top of the series)
Method in brief: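 Cells seeded at 5,000 per well were treated with compounds over a concentration series and loaded with oleic acid (400 uM, as added). Lipid droplet fluorescence (488 nm excitation, 500-530 nm channel) was read by laser-scanning cytometry and normalized to 20 uM Triacsin C.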

[13] = target: Ubiquitin carboxyl-terminal hydrolase 1 (Homo sapiens) (UniProt O94782); assay: Inhibitors of USP1/UAF1: Pilot qHTS (AID 504865; active = well fitted curve in the direction sought with a large enough effect; an effect the other way counts as inactive or inconclusive;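 note: rhodamine fluorescence freed from ubiquitin-rhodamine substrate followed over time; top concentration of the series differs between compounds; % is set by controls: 0 for no effect and ±100 for the full control effect; nearly all actives have a fitted effect of over 35% in size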); details: purified USP1/UAF1, Ub-rhodamine cleavage fluorescence; series mostly up to 54.9 µM
Method in brief: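 USP1/UAF1 complex at 1 nM preincubated 15 min at room temperature with compound, then Ub-Rho substrate added at 150 nM final. Fluorescence (480/540 nm) read kinetically in 50 mM HEPES pH 7.8, 0.5 mM EDTA, 1 mM TCEP, 0.1 mg/ml BSA, 0.01% Tween-20.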

[14] = Primary qHTS for small molecule stabilizers of the endoplasmic reticulum resident proteome: Secreted ER Calcium Modulated Protein (SERCaMP) assay (AID 1508630; active = well fitted curve in the direction sought with a large enough effect; an effect the other way counts as inactive or inconclusive; note: % is set by controls: 0 for no effect and ±100 for the full control effect); details: SH-SY5Y GLuc-SERCaMP (Gaussia luciferase released on ER calcium loss) secretion, thapsigargin, luminescence; series mostly up to 38.4 µM
Method in brief: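 The SH-SY5Y reporter protocol was run at 3 concentrations up to 38.3 uM (primary) or 11 concentrations (follow-up): 16 h compound, 100 nM thapsigargin for 4 h, then extracellular luciferase luminescence.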

[15] = target: Cytochrome P450 1A2 (Homo sapiens) (UniProt P05177); assay: p450-cyp1a2 (AID 410; calls by dose curve; note: potency is the fitted concentration of half-maximal effect;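 for activity change, negative = inhibition: -100% = full effect of reference inhibitor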); details: recombinant CYP1A2, luciferin-ME demethylation, luminescence; series mostly up to 57 µM
Method in brief: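 Read-out is luminescence from luciferin produced by CYP1A2 demethylation of Luciferin-ME (100uM, at Km). Detection reagent stopped the 60 min NADPH-dependent reaction; signals were normalized to 57 uM furafylline.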

[16] = target: Cytochrome P450 3A4 (Homo sapiens) (UniProt P08684); assay: qHTS Assay for Inhibitors and Substrates of Cytochrome P450 3A4 (AID 884; active = well fitted curve in the direction sought with a large enough effect; an effect the other way counts as inactive or inconclusive; note: potency is the fitted concentration of half-maximal effect; nearly all actives have a fitted effect of over 50% in size); details: recombinant CYP3A4, Luciferin-PPXE luminescence; series mostly up to 57.1 µM
Method in brief: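 Luminescent readout of luciferin produced by CYP3A4 (20 nM) dealkylation of Luciferin-PPXE, 25 uM (its KM). NADPH-driven reaction ran 60 min at RT after 10 min compound preincubation; data scaled to 57 uM ketoconazole as 100% inhibition.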

[17] = target: Cytochrome P450 2C19 (Homo sapiens) (UniProt P33261); assay: qHTS Assay for Inhibitors and Substrates of Cytochrome P450 2C19 (AID 899; active = well fitted curve in the direction sought with a large enough effect; an effect the other way counts as inactive or inconclusive; note: potency is the fitted concentration of half-maximal effect; nearly all actives have a fitted effect of over 60% in size); details: recombinant CYP2C19, luciferin-H EGE luminescence; series mostly up to 57.1 µM
Method in brief: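 Luminescence readout of luciferin formed from 10uM Luciferin-H EGE (KM level) by 5 nM CYP2C19 in 50mM KPO4. 60 min NADPH-driven reaction at 37C after 10 min compound preincubation; data scaled to 57uM ketoconazole inhibition.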

[18] = qHTS Assay for Identification of Small Molecule Agonists for Hypoxia Response Element Signaling Pathway (AID 914; active = well fitted activation curve with a large enough effect in the signal ratio, with a control signal flat, not every such curve was filed as active; the % refers to the signal ratio; note: potency is the fitted concentration of half-maximal effect; for activation: % of control where 0% means no effect); details: ME-180 (cervical carcinoma) HRE-bla reporter, beta-lactamase ratio, CoCl2, 17 h; activation: stronger effect = higher value
Method in brief: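 Cells were plated overnight, pin-dosed with compound in a titration series, co-stimulated with EC50 CoCl2 and incubated 17 hours at 37 degrees Celsius. CCF4 substrate was then loaded, and AC50 values came from the 460nm/530nm ratio.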

[19] = measured here: cell count channel max response
[20] = measured here: lipid channel max response

Sequence of Cytochrome P450 1A2 (Homo sapiens) (P05177 whole entry, looked up): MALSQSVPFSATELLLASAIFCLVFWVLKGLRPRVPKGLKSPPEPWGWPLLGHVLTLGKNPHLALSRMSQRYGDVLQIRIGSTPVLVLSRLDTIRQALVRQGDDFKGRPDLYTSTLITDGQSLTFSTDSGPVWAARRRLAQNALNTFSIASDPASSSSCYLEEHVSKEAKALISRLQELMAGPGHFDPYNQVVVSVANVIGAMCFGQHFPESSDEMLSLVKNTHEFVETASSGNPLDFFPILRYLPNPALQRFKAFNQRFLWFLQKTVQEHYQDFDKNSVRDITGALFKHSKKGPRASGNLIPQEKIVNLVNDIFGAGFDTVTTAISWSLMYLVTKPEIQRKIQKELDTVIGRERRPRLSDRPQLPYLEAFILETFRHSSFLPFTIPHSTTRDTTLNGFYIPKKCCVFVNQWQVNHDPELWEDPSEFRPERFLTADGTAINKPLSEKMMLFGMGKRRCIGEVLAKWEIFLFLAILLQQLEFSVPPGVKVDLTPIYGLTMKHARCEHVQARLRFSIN
Sequence of Glucocorticoid receptor (Homo sapiens) (P04150 whole entry, looked up, the tested form may be a part): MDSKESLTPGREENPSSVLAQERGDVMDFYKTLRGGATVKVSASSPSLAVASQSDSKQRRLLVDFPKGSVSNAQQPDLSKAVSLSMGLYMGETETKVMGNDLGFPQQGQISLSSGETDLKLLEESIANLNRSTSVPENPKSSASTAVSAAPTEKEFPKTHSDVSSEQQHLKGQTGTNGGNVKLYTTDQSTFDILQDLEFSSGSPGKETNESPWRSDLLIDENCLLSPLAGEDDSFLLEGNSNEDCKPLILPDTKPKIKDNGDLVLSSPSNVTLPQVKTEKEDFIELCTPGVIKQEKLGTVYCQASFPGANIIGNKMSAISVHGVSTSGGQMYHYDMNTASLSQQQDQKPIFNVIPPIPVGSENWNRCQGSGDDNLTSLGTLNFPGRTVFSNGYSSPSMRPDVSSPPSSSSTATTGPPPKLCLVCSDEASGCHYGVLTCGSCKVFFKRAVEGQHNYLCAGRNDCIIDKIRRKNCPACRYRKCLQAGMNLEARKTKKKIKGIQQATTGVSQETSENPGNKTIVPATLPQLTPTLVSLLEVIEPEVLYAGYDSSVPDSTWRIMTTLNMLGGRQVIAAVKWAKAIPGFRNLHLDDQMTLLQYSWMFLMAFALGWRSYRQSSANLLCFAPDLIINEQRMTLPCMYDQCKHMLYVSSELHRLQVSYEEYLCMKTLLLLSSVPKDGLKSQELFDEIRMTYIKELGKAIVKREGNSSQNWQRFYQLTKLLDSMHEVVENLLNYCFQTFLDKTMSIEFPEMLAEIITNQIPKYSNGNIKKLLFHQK
Sequence of Lysosomal acid glucosylceramidase (Homo sapiens) (P04062 whole entry, looked up): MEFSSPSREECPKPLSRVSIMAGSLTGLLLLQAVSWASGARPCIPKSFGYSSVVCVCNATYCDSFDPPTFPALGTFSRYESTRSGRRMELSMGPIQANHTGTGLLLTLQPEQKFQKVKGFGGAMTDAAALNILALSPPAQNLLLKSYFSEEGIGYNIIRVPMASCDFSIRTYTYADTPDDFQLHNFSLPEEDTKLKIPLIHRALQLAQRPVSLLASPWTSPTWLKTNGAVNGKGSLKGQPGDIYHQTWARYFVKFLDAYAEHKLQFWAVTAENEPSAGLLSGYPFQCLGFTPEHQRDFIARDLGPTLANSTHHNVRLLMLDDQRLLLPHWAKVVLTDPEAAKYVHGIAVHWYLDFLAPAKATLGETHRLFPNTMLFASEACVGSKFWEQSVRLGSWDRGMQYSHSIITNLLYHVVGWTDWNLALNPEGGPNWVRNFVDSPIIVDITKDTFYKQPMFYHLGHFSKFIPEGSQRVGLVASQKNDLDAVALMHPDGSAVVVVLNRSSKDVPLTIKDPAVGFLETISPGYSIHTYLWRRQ
Sequence of Cytochrome P450 3A4 (Homo sapiens) (P08684 whole entry, looked up): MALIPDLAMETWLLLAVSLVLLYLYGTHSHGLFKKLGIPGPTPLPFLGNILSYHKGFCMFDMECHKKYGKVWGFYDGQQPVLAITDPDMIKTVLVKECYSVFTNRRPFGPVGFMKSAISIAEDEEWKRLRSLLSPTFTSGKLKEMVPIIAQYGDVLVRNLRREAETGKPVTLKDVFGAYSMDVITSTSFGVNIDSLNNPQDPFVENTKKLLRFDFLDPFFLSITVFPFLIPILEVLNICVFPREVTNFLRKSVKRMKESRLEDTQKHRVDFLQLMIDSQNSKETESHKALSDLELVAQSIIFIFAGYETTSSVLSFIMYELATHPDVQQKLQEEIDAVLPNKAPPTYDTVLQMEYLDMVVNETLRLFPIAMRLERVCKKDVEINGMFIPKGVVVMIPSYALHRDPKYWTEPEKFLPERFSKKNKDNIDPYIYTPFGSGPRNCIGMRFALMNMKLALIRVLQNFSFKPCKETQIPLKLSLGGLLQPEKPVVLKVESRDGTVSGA
Sequence of 3',5'-cyclic-AMP phosphodiesterase 4B (Homo sapiens) (Q07343 whole entry, looked up): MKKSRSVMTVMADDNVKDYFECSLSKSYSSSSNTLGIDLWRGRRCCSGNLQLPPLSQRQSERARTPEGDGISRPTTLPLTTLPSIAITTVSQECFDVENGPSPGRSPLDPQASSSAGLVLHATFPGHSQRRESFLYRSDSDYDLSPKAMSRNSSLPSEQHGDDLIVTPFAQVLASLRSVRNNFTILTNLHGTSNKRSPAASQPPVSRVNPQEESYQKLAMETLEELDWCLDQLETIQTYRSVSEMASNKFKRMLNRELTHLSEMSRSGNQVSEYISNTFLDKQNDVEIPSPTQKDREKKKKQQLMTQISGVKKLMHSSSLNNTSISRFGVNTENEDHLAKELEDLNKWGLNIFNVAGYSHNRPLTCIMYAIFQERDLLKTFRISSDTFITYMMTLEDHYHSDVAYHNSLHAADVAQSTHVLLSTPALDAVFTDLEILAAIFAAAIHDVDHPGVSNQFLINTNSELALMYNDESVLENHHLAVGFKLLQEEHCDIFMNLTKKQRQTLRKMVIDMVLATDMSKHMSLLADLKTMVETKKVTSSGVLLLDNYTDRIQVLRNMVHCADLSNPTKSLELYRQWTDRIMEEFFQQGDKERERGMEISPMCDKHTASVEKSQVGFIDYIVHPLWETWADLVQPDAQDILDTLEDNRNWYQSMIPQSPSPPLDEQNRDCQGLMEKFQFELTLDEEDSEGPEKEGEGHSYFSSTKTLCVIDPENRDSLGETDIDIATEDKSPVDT
Sequence of Cytochrome P450 2C19 (Homo sapiens) (P33261 whole entry, looked up): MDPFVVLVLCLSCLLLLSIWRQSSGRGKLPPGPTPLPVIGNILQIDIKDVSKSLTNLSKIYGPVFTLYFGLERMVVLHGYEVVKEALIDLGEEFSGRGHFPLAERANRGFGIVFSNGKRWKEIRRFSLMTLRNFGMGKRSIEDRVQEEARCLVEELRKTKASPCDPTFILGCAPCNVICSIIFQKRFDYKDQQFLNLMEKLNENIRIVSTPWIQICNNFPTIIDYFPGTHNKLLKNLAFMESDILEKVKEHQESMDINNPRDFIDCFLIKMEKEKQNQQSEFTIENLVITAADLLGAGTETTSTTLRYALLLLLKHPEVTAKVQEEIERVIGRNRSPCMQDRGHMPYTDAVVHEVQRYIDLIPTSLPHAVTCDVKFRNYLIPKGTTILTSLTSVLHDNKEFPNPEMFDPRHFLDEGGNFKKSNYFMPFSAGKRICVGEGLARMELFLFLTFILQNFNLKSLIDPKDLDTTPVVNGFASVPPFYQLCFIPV
Sequence of Ubiquitin carboxyl-terminal hydrolase 1 (Homo sapiens) (O94782 whole entry, looked up): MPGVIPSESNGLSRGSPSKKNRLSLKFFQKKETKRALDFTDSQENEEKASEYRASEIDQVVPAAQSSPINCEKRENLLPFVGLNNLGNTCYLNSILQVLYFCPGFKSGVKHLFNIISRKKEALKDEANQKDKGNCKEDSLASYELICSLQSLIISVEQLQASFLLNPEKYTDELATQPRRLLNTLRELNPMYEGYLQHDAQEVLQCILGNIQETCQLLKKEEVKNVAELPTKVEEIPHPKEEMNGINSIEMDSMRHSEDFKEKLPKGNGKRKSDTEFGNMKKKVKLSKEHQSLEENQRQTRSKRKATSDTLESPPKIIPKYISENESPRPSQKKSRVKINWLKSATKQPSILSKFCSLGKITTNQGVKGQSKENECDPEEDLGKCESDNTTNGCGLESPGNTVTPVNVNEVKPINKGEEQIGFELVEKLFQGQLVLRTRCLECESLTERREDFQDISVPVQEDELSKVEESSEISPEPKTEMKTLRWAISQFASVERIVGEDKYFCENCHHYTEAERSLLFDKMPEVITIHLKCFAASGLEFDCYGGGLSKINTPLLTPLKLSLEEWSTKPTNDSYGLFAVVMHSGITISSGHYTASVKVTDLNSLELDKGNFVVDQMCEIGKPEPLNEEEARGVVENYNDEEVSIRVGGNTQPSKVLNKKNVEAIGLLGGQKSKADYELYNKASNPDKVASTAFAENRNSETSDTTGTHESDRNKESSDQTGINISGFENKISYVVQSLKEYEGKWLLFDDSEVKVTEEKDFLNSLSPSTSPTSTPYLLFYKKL

N#Cc1ccccc1-c1ccc2ncnc(N3CCNCC3)c2c1
inactive: Potency [1] > 11.4 µM | activity change, negative = inhibition [2] 6.5% | activity change, negative = inhibition [3] 17.9% | activity, negative = inhibition [4] 2.26% | Potency [5] > 46 µM | Potency [6] > 46 µM | outcome [7] | Potency [8] | Potency [9] | outcome [10] | outcome [11] | activity change, negative = inhibition [12] 7.44% | Potency [13] | Potency [14]
26.9%: max response [12, 20]
18.9%: max response [12, 19]

Cc1ccccc1-c1cncnc1N(C)Cc1ccco1
active: Potency [15] 15.8 µM | Potency [16] 1.58 µM | Potency [17] 5.01 µM
2.41%: max response [12, 20]
inactive: Potency [1] > 11.4 µM | activity change, negative = inhibition [2] -3.79% | activity, negative = inhibition [4] 11.8% | Potency [5] > 46 µM | Potency [6] > 46 µM | outcome [7] | Potency [8] | Potency [9] | outcome [10] | outcome [11] | activity change, negative = inhibition [12] 8.25% | Potency [14]
-7.61%: max response [12, 19]

N#CCCn1c(=O)c(-c2cccs2)nc2cnc(OCc3ccccc3)nc21
inactive: Potency [1] > 11.4 µM | activity change, negative = inhibition [2] 9.62% | Potency [5] > 9.22 µM | Potency [6] > 46 µM | outcome [7] | Potency [8] | activity change, negative = inhibition [12] -2.65% | Potency [14]
active: Potency [15] 3.98 µM | Potency [18] 3.16 µM
1.75%: max response [12, 20]
0.666%: max response [12, 19]

O=C(c1cnccn1)N1CCC[C@@]2(CCN(c3ccccc3)C2)C1
active: Potency [15] 15.8 µM | Potency [16] 7.94 µM
inactive: Potency [1] > 11.4 µM | activity change, negative = inhibition [2] -15.8% | activity, negative = inhibition [4] -3.78% | Potency [8] | Potency [9] | activity change, negative = inhibition [12] -0.338% | Potency [14]
17%: max response [12, 19]
18.8%: max response [12, 20]

CC(C)NC(=O)N1CC[C@@]2(CCCN(C(=O)c3cc(C(F)(F)F)cc(C(F)(F)F)c3)C2)C1
19.4%: max response [12, 19]
20.3%: max response [12, 20]
inactive: Potency [1] > 11.4 µM | activity change, negative = inhibition [2] 8.49% | Potency [15] | activity, negative = inhibition [4] -10.1% | Potency [6] > 46 µM | outcome [7] | Potency [8] | Potency [9] | activation [18] -1.12% | activity change, negative = inhibition [12] 1.68% | Potency [14]

O=C(Nc1ccccc1)N1CC2(CCN(C(=O)c3cccc(F)c3)CC2)C1
inactive: Potency [1] > 11.4 µM | activity change, negative = inhibition [2] 13.2% | activity change, negative = inhibition [3] 14.3% | activity, negative = inhibition [4] 0.524% | Potency [6] > 46 µM | outcome [7] | Potency [8] | activity change, negative = inhibition [12] 5.53% | Potency [14]
9.88%: max response [12, 19]
20.2%: max response [12, 20]

O=C(Nc1ccccc1)N1CCC2(CC1)CCN(C(=O)c1ccncc1)CC2
12.3%: max response [12, 19]
inactive: Potency [1] > 11.4 µM | activity change, negative = inhibition [2] -8.86% | activity change, negative = inhibition [3] -7.39% | activity, negative = inhibition [4] 2.23% | outcome [7] | Potency [8] | activity change, negative = inhibition [12] 7.6% | Potency [14]
27.7%: max response [12, 20]
